PubChem BioAssay AID588689 (Southern Research Specialized Biocontainment Screening …, 2011)
The campaign covered roughly 340,000 compounds. About 1,000 (0.29%) were called active. Rule as the data show it: inconclusive = inhibition above about 29% without an active follow-up result; inactive = below that. A selection follows. Results with a measured potency or affinity are listed apart.

Biological target: Genome polyprotein (Dengue virus type 2 (strain 16681-PDK53)) (UniProt P29991)
Experiment: Dengue-2 NS5 methyltransferase inhibitors, primary screen, biochemical, confirmation dose response (AID 588689)
Settings: Dengue-2 NS5 methyltransferase capping enzyme assay, at 25 µM, stronger effect = higher value
[1] = measured here: pilot screen replicate inhibition

| Structure (SMILES) | inhibition | inhibition [1] [%] |
| --- | --- | --- |
| CCCCCc1nnc(N)s1 | 0% (inactive) | – |
| CN1CCN(NC(=O)CSc2ccc(Cl)cc2Cl)CC1 | -10.7% (inactive) | – |
| CCOC(=O)c1c(C)nc2c(c1-c1cc(OC)ccc1OC)C(=O)c1ccccc1-2 | 0% (inactive) | 3.65 |
| CCOC(=O)c1c2c(n(Cc3ccccc3)c1C)C(=O)C(=O)c1ccccc1-2 | 25.5% (inactive) | – |
| O=C1C=C(Nc2ccc(F)cc2)c2ccccc2C1=O | 0.37% (inactive) | – |
| Cc1ccc(NC2=CC(=O)C(=O)c3ccccc32)cc1 | 54.8% (inactive) | 5.15 |
| CC(C)(C)c1ccc(C2(C)NC(=O)N(CC(=O)c3ccc[nH]3)C2=O)cc1 (configuration not stated) | -2.04% (inactive) | – |
| CC(OC(=O)c1cccc(-n2cnnn2)c1)c1nc2ccccc2c(=O)[nH]1 (configuration not stated) | -3.65% (inactive) | – |
| CC(=O)OCC1=C(C(=O)O)N2C(=O)C(NC(=O)CCn3nc(C)c(Cl)c3C)C2SC1 (configuration not stated) | 0.78% (inactive) | – |
| CC(=O)OCC1=C(C(=O)O)N2C(=O)[C@@H](NC(=O)Cc3ccccc3)[C@H]2SC1 | -1.45% (inactive) | – |
| O=C(O)c1cccc(NC(=O)c2ccc3c(c2)C(=O)N(Cc2ccco2)C3=O)c1 | -0.72% (inactive) | – |
| O=C1NC(=O)/C(=C/c2ccccc2OCc2ccccc2)S1 | 11.6% (inactive) | – |
| CN1C(=O)/C(=C\c2ccccc2OCc2ccccc2)SC1=S | -2.61% (inactive) | – |
| O=C1NC(=O)/C(=C\c2ccccc2OCc2ccccc2)S1 | -0.78% (inactive) | – |
| O=C(O)CCCCN1C(=O)/C(=C\c2ccc(OCc3ccccc3)c(OCc3ccccc3)c2)SC1=S | 6.5% (inactive) | – |
| Cc1nn(-c2ccccc2)c(Cl)c1/C=C1\C(=O)N(C)C(=S)N1C | -12.7% (inactive) | – |
| Cc1nn(-c2ccccc2)c(Cl)c1/C=C1\SC(=S)N(C)C1=O | 4.37% (inactive) | – |
| O=C(O)CCCN1C(=O)/C(=C\c2ccco2)SC1=S | 47.7% (inactive) | – |
| O=C(O)COc1ccccc1/C=C1\SC(=O)N(Cc2ccc(F)cc2)C1=O | 8.1% (inactive) | – |
| CC(Oc1ccccc1)C(=O)N=C1SC2CS(=O)(=O)CC2N1Cc1ccccc1 (configuration not stated) | 0% (inactive) | – |
| Cc1nc(-c2ccccc2)sc1C(=O)Nc1ccccc1F | 0% (inactive) | – |
| CCOC(=O)N1CCN(C(=O)c2cn(CC)c3ccc(S(=O)(=O)N(C)C4CCCCC4)cc3c2=O)CC1 | 2.95% (inactive) | – |

| Structure (SMILES) | inhibition | inhibition [1] [%] |
| --- | --- | --- |
| O=C(NO)C1CC2C=CC1C2 (configuration not stated) | -6.15% (inactive) | – |
| CCn1ccc2c(OCC(=O)NCCc3ccc(OC)c(OC)c3)cccc2c1=O | -3.6% (inactive) | – |
| CCOc1ccccc1C=C1SC(=S)N(CC)C1=O | 6.98% (inactive) | – |
| CN1C(=O)S/C(=C/c2ccccc2OCc2ccc(C(=O)O)cc2)C1=O | 5.16% (inactive) | – |
| CC(=C\c1ccccc1)/C=C1/SC(=S)N(CCC(=O)O)C1=O | 11.1% (inactive) | – |
| CC(=C\c1ccccc1)/C=C1/SC(=S)N(CCCC(=O)O)C1=O | 19% (inactive) | – |
| O=C(Nc1cccc(C(=O)O)c1)/C(=C\c1ccccc1)NC(=O)c1ccccc1Cl | -2.05% (inactive) | – |
| O=C1CCc2cc(S(=O)(=O)NCCc3ccc(Cl)cc3)cc3c2N1CC3 | 3.62% (inactive) | – |
| O=S(=O)(c1cccc2cccc(Cl)c12)N1CCCC1 | -4.68% (inactive) | – |
| O=C(CCC1CCCN(C(=O)CCC(F)(F)F)C1)NCc1ccc(F)c(F)c1 (configuration not stated) | -0.74% (inactive) | – |
| O=C(COC(=O)c1ccco1)NCc1ccccc1Cl | 3.03% (inactive) | – |
| Nc1ccc(S(=O)(=O)c2cccc(N)c2)cc1 | -5.56% (inactive) | – |
| Nc1ccc(S(=O)(=O)c2ccc(N)cc2)cc1 | 1.49% (inactive) | – |
| COCCn1c(C)cc(C(=O)CSc2n[nH]c(N)n2)c1C | -0.41% (inactive) | – |
| O=c1c2c([N+](=O)[O-])cc([N+](=O)[O-])cc2sn1Cc1ccccc1 | 18.3% (inactive) | – |
| O=C1c2c([N+](=O)[O-])cc([N+](=O)[O-])cc2S(=O)N1Cc1ccccc1 (configuration not stated) | 10.1% (inactive) | – |
| COC(=O)c1ccc(NC(=O)CCCCCn2nnc3ccccc3c2=O)cc1 | -0.65% (inactive) | – |
| O=C1CN(C(=O)N[C@@H](Cc2ccccc2)C(=O)N[C@H](Cc2ccccc2)C(=O)O)c2ccccc2N1 | -2.17% (inactive) | – |
| COc1cc(OC)cc(N(C(=O)C2COc3ccccc3O2)C(C(=O)NC2CCCCC2)c2ccc(O)cc2)c1 (configuration not stated) | -5.19% (inactive) | – |
| COc1ccccc1NC(=O)Nc1ccccc1C(N)=O | -5.31% (inactive) | – |
| CCOc1ccc(C(=O)N/N=C/c2ccc(-c3ccc(S(=O)(=O)Nc4ncccn4)cc3)o2)cc1 | 0.82% (inactive) | – |
| NC(=O)N/N=C/c1ccc(-c2ccc(S(=O)(=O)Nc3ncccn3)cc2)o1 | -2.88% (inactive) | – |

| Structure (SMILES) | inhibition | inhibition [1] [%] |
| --- | --- | --- |
| CCOC(=O)CC(=O)CSc1ccc2nnc(-c3ccc(F)cc3)n2n1 | 0.81% (inactive) | – |
| CC(C)CCN1CN(S(=O)(=O)c2cccs2)c2nc3ccccc3nc21 | -2.77% (inactive) | – |
| COc1cc(NC(=S)NN2CCN(C)CC2)cc(OC)c1 | -3.9% (inactive) | – |
| N#C/C(=C\C=C\c1ccccc1[N+](=O)[O-])c1nc(-c2ccc3c(c2)OCO3)cs1 | -0.69% (inactive) | – |
| COc1ccc(-c2cc(C(F)(F)F)n3nc(C(=O)NCc4ccco4)cc3n2)cc1 | -2.82% (inactive) | – |
| CCc1ccc(N2C(=O)c3sc4nnc(C)c(=O)n4c3C2=O)cc1 | -0.68% (inactive) | 5.46 |
| Cc1ccc(N2C(=O)c3sc4nnc(C)c(=O)n4c3C2=O)cc1 | 0% (inactive) | – |
| Cc1ccc(S(=O)(=O)N2CCCCC2)cc1NC(=O)c1ccco1 | -2.75% (inactive) | – |
| Cc1ccc(C)c(OCc2cc(C(=O)NC(C)c3cnn(C)c3)no2)c1 (configuration not stated) | -5% (inactive) | – |
| CCOC(=O)N1CCC(Nc2c(-c3ccc(C)c(C)c3)c(=O)c2=O)CC1 | -8.18% (inactive) | – |
| COc1ccc(S(=O)(=O)Nc2cccc3c2O[C@H](CN(C)C(=O)Nc2ccc(C(F)(F)F)cc2)[C@@H](C)CN([C@H](C)CO)C3=O)cc1 | -2.11% (inactive) | – |
| O=C(CCCN1C(=O)/C(=C\c2cccs2)SC1=S)Nc1ccc(O)cc1C(=O)O | -9.83% (inactive) | – |
| O=C(CN1C(=O)S/C(=C\c2cccs2)C1=O)Nc1ccc(O)cc1C(=O)O | 14.3% (inactive) | – |
| O=C(CN1C(=O)S/C(=C\c2cccs2)C1=O)Nc1ccc(C(=O)O)c(O)c1 | 15% (inactive) | – |
| O=C(CN1C(=O)S/C(=C\c2cccs2)C1=O)Nc1ccc(O)c(C(=O)O)c1 | 8.14% (inactive) | – |
| O=C(CCCN1C(=O)/C(=C\c2ccccc2)SC1=S)Nc1ccc(O)cc1C(=O)O | 20.6% (inactive) | – |
| O=C(CN1C(=O)/C(=C/c2ccco2)SC1=S)Nc1ccc(C(=O)O)c(O)c1 | 36.5% (inactive) | – |
| O=C(CCN1C(=O)/C(=C/c2ccco2)SC1=S)Nc1ccc(C(=O)O)c(O)c1 | 48.7% (inactive) | – |
| Cc1ccc(/C=C2\SC(=S)N(CCC(=O)NNC(=O)c3ccc(O)cc3)C2=O)cc1 | -0.88% (inactive) | – |
| CC(C)(CNC(=O)c1ccccc1F)CNC(=O)c1ccccc1F | 3.07% (inactive) | – |
| CC(C)OC(=O)N(C)C[C@H]1OCc2cnnn2CCCC(=O)N([C@H](C)CO)C[C@H]1C | -3.41% (inactive) | – |
| COc1ccc(C2=NS(=O)(=O)N(C)C(C(=O)NC3CCCCC3)=C2)cc1OC | -5.5% (inactive) | – |

| Structure (SMILES) | inhibition | inhibition [1] [%] |
| --- | --- | --- |
| O=S(=O)(CCc1nc2ccccc2o1)c1ccc2ccccc2c1 | -2.77% (inactive) | – |
| CC(Sc1nnc(COc2ccc(Cl)cc2)n1Cc1ccccc1)C(=O)O (configuration not stated) | 0.73% (inactive) | – |
| CCN(CC)C(=O)C1=C(C)N(CCC2=CCCCC2)C(=O)C(CC(=O)NCC2CCCCC2)C1 (configuration not stated) | -0.57% (inactive) | – |
| O=[N+]([O-])c1cc(C(F)(F)F)cc([N+](=O)[O-])c1NN=C1CCCCC1 | -139% (inactive) | – |
| CC1(C)CC(=O)C=C(NCc2ccc(C(=O)O)cc2)C1 | -7.73% (inactive) | – |
| COc1ccc(CN2C(=O)C(C)Nc3ncnc(N4CCOCC4)c32)cc1 (configuration not stated) | -5.79% (inactive) | – |
| COc1ccc(S(=O)(=O)N(CCCN2CCOCC2)Cc2cccc3ccccc23)cc1 | 1.67% (inactive) | – |
| CCN(CC)c1ccc(C(=C2C=CC(=[N+](CC)CC)C=C2)c2ccc(N(CC)CC)cc2)cc1 | 17% (inactive) | – |
| CCN(CC)c1ccc(C(=C2C=CC(=[N+](CC)CC)C=C2)c2ccc(S(=O)(=O)O)cc2S(=O)(=O)[O-])cc1 | 1.48% (inactive) | – |
| Cc1ccc2[nH]cc(CCNC(=O)c3ccc4c(c3)OCO4)c2c1 | 1.31% (inactive) | -1.82 |
| O=S(=O)(NCc1nnc2ccccn12)c1ccc(F)cc1 | -3.63% (inactive) | – |
| Cc1sc(N2C(=O)C3C4C=CC(C4)C3C2=O)c(C#N)c1C (configuration not stated) | -2.18% (inactive) | – |
| CC(C)[C@H](NC(=O)c1c(F)cccc1F)C(=O)OCC(=O)NNC(=O)c1ccccc1 | -2.88% (inactive) | – |
| CN(C)c1ccc2c(O)cc(=O)n(C)c2c1 | 23.3% (inactive) | – |
| CN(C)c1ccc(Cc2ccc(N(C)C)cc2)cc1 | 4.45% (inactive) | – |
| COc1cc(NC(=O)c2cccs2)c(OC)cc1NC(=O)c1cccs1 | -7.78% (inactive) | – |
| CCC(C)N(C(=O)CSc1nc(C)nc2ccccc12)C1CCS(=O)(=O)C1 (configuration not stated) | -9.59% (inactive) | – |
| O=C(c1ccccc1)N1CCN(c2ccc(N3CCOCC3)nn2)CC1 | 0.74% (inactive) | – |
| C[C@H](CO)N1C[C@H](C)[C@H](CN(C)C(=O)Nc2ccccc2)OCc2cnnn2CCCC1=O | 1.65% (inactive) | – |
| O=C1C=C(Nc2ccccc2O)c2ccccc2C1=O | 19% (inactive) | – |
| O=C1C=C(Nc2cccnc2)c2ccccc2C1=O | 33.2% (inactive) | – |
| CSc1nnc(C)c(=O)n1COC(=O)COc1ccc2ccccc2c1 | 3.64% (inactive) | – |
